In the supplement of paper PMC12494721:
Structures can show the parent of a compound that is named as a salt.

What was measured:
Settings in all cases: incubation time: 27 h, anaerobic, 37 °C;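 for the amine columns active = adjusted P below 0.05 in both replicates with a change the same way and a mean fold change under 0.8 or over 1.25; inactive = the rest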
[1] = tested on: Clostridium sporogenes DSM 1664; assay: growth (OD595) fold change vs plate DMSO controls (fold change (ratio)); higher = more growth
Outline: (§1)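 The measure reported is growth, taken as fold change against the median of DMSO controls on the same plate. Anaerobic mGAM cultures in 96-well plates (27 h, 37 °C) were read at 595 nm, blank-subtracted, corrected for compound background using 20 µM compound solutions in water, and multiplied by a calibration factor of 5 to give OD. Any fold change above 1.5 became NA, and 2 biological replicates were averaged.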

Escherichia coli IAI1 [2] = assay: as above
Outline: as §1

[3] = tested on: Klebsiella aerogenes DSM 30053; assay: as above
Outline: as §1

[4] = tested on: Ruminococcus gnavus DSM 108212; assay: as above
Outline: as §1

[5] = tested on: Klebsiella aerogenes DSM 30053; assay: fold change of Histamine concentration vs plate DMSO controls (fold change (ratio)); higher = more amine produced, active = hit call of the paper (significant change in both replicates, either direction)
Outline: (§2)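 In 80 µL wells, cultures of four gut bacterial strains in mGAM started at OD 0.1 before a 1:1 dilution and grew anaerobically at 37 °C for 27 h. Compounds were added to 20 µM final, except sweeteners at 50 µM final. After extraction of whole cultures with cold acetonitrile/methanol plus 0.1% formic acid and centrifugation, amines were measured by LC–triple-quadrupole MS in dynamic MRM mode against external calibration curves, with within-batch drift correction. Values give fold change over DMSO controls on the same plate, averaged across 2 biological replicates.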

[6] = tested on: Clostridium sporogenes DSM 1664; assay: fold change of Tryptamine concentration vs plate DMSO controls (fold change (ratio)); higher = more amine produced, active = hit call of the paper (significant change in both replicates, either direction)
Outline: as §2

[7] = tested on: Ruminococcus gnavus DSM 108212; assay: as above
Outline: as §2

Escherichia coli IAI1 [8] = assay: fold change of Putrescine concentration vs plate DMSO controls (fold change (ratio)); higher = more amine produced, active = hit call of the paper (significant change in both replicates, either direction)
Outline: as §2

[9] = tested on: Klebsiella aerogenes DSM 30053; assay: as above
Outline: as §2

Escherichia coli IAI1 [10] = assay: fold change of Cadaverine concentration vs plate DMSO controls (fold change (ratio)); higher = more amine produced, active = hit call of the paper (significant change in both replicates, either direction)
Outline: as §2

[11] = tested on: Klebsiella aerogenes DSM 30053; assay: as above
Outline: as §2

[12] = tested on: Ruminococcus gnavus DSM 108212; assay: fold change of 2-Phenylethylamine concentration vs plate DMSO controls (fold change (ratio)); higher = more amine produced, active = hit call of the paper (significant change in both replicates, either direction)
Outline: as §2

SMILES	growth [1]	growth (Escherichia coli IAI1 [2])	growth [3]	growth [4]	fold change of Histamine concentration [5]	fold change of Tryptamine concentration [6]	fold change of Tryptamine concentration [7]	fold change of Putrescine concentration (Escherichia coli IAI1 [8])	fold change of Putrescine concentration [9]	fold change of Cadaverine concentration (Escherichia coli IAI1 [10])	fold change of Cadaverine concentration [11]	fold change of 2-Phenylethylamine concentration [12]
CCCCC(=O)N(Cc1ccc(-c2ccccc2-c2nnn[nH]2)cc1)[C@H](C(=O)O)C(C)C [Valsartan] (20 µM)	1.14	1.19	1.08	1.06	0.913 (inactive)	1.05 (inactive)	1.07 (inactive)	1.17 (inactive)	0.951 (inactive)	0.941 (inactive)	1.05 (inactive)	1.12 (inactive)
O=C1c2ccccc2C(=O)C1c1ccccc1 [Phenindione] (20 µM)	1.17	0.963	0.969	1.07	1.08 (inactive)	1 (inactive)	1.01 (inactive)	0.958 (inactive)	1 (inactive)	0.984 (inactive)	0.976 (inactive)	0.977 (inactive)
CC(C)(C)NC[C@H](O)COc1nsnc1N1CCOCC1 [Timolol maleate salt] (20 µM)	1	1.03	1.02	1.01	1.04 (inactive)	1.03 (inactive)	0.991 (inactive)	1.12 (inactive)	1.01 (inactive)	1.02 (inactive)	1 (inactive)	0.997 (inactive)
CC(C)(C)c1ccc(C(=O)CCCN2CCC(OC(c3ccccc3)c3ccccc3)CC2)cc1 [Ebastine] (20 µM)	1.13	1	1.01	0.852	1.02 (inactive)	0.991 (inactive)	0.856 (inactive)	1.02 (inactive)	1 (inactive)	1.01 (inactive)	0.983 (inactive)	1.02 (inactive)
C=C1[C@H](CO)[C@@H](O)C[C@@H]1n1cnc2c(=O)[nH]c(N)nc21 [Entecavir] (20 µM)	0.907	0.934	1.04	1.04	0.969 (inactive)	0.982 (inactive)	0.999 (inactive)	0.972 (inactive)	1 (inactive)	1.04 (inactive)	0.985 (inactive)	0.98 (inactive)
CC(=O)N[C@@H](CC(C)C)C(=O)O [N-Acetyl-L-leucine] (20 µM)	1.1	0.831	0.991	1	0.86 (inactive)	0.964 (inactive)	1.03 (inactive)	0.892 (inactive)	1.01 (inactive)	1.07 (inactive)	1.03 (inactive)	1.04 (inactive)
CCCCc1cc2ccccc2c(OCCN(C)C)n1 [Dimethisoquin hydrochloride] (20 µM)	0.969	1.01	1.1	0.962	0.872 (inactive)	0.946 (inactive)	0.91 (inactive)	1.07 (inactive)	0.983 (inactive)	1.06 (inactive)	0.994 (inactive)	0.96 (inactive)
CCCC1O[C@@H]2C[C@H]3[C@@H]4CCC5=CC(=O)C=C[C@]5(C)[C@H]4[C@@H](O)C[C@]3(C)[C@]2(C(=O)CO)O1 (stereo partly drawn) [Budesonide] (20 µM)	1.13	0.993	0.997	1.08	1.06 (inactive)	0.934 (inactive)	0.998 (inactive)	1.02 (inactive)	1.01 (inactive)	1.02 (inactive)	0.994 (inactive)	0.984 (inactive)
Cc1cc(C2CCCCC2)n(O)c(=O)c1 [Ciclopirox ethanolamine] (20 µM)	0.962	1.05	1.06	1.13	0.978 (inactive)	1.04 (inactive)	1.02 (inactive)	1.06 (inactive)	0.994 (inactive)	1 (inactive)	1 (inactive)	0.976 (inactive)
CC(C)(C)NCC(O)COc1cccc2c1CCC(=O)N2 (stereo not drawn) [Carteolol hydrochloride] (20 µM)	0.96	1.01	0.997	0.895	0.987 (inactive)	0.985 (inactive)	1.01 (inactive)	1.01 (inactive)	0.982 (inactive)	1 (inactive)	0.996 (inactive)	0.982 (inactive)
CN1CCC(=C2c3ccccc3CCc3cccnc32)CC1 [Azatadine maleate] (20 µM)	0.968	0.983	0.994	0.99	1.05 (inactive)	1.14 (inactive)	1.01 (inactive)	1.34 (inactive)	1.01 (inactive)	0.966 (inactive)	1 (inactive)	1.03 (inactive)
CC#CCn1c(N2CCC[C@@H](N)C2)nc2c1c(=O)n(Cc1nc(C)c3ccccc3n1)c(=O)n2C [Linagliptin] (20 µM)	1.01	1.03	0.993	0.856	1.08 (inactive)	1.07 (inactive)	1.02 (inactive)	1.01 (inactive)	1.02 (inactive)	0.983 (inactive)	0.996 (inactive)	0.997 (inactive)
CCCCOc1ccc(CC(=O)NO)cc1 [Bufexamac] (20 µM)	0.989	0.929	0.846	1.04	1.25 (inactive)	0.989 (inactive)	1.02 (inactive)	0.929 (inactive)	0.959 (inactive)	0.965 (inactive)	0.956 (inactive)	1.07 (inactive)
Cc1cc(O)c(C(=O)N[C@@H](C(=O)N[C@@H]2C(=O)N3C(C(=O)O)=C(CSc4nnnn4C)CS[C@H]23)c2ccc(O)cc2)cn1 [Cefpiramide] (20 µM)	0	0.0131	0.61	0	0.829 (inactive)	0.0275 (active)	0.0434 (active)	0.516 (inactive)	0.981 (inactive)	1.92 (active)	1.08 (inactive)	0.0464 (active)
COc1cc(N)c(Cl)cc1C(=O)NC1CCN(Cc2ccccc2)CC1 [Clebopride maleate] (20 µM)	1.05	0.95	0.981	0.875	1 (inactive)	1.01 (inactive)	0.985 (inactive)	0.926 (inactive)	0.976 (inactive)	0.984 (inactive)	0.999 (inactive)	0.985 (inactive)
CC(C)(C)CC(C)(C)c1ccc(O)c(Cc2ccc(Cl)cc2Cl)c1 [Clofoctol] (20 µM)	0.000434	0.973	1.01	0.559	1.01 (inactive)	0.0134 (active)	0.143 (active)	0.999 (inactive)	1.01 (inactive)	1.01 (inactive)	1.01 (inactive)	0.132 (active)
C#C[C@]1(O)CC[C@H]2[C@@H]3CCC4=Cc5oncc5C[C@]4(C)[C@H]3CC[C@@]21C [Danazol] (20 µM)	0.903	0.883	0.858	0.744	1.07 (inactive)	0.887 (inactive)	1.03 (inactive)	1.01 (inactive)	1.02 (inactive)	0.994 (inactive)	0.993 (inactive)	0.997 (inactive)
CCOC(=O)Nc1ccc2c(c1)N(C(=O)CCN1CCOCC1)c1ccccc1S2 [Moricizine hydrochloride] (20 µM)	1.09	1.08	0.995	1.06	1 (inactive)	0.989 (inactive)	0.978 (inactive)	1.03 (inactive)	1.01 (inactive)	1.01 (inactive)	1 (inactive)	1 (inactive)
Clc1ccc(CSC(Cn2ccnc2)c2ccc(Cl)cc2Cl)cc1 (stereo not drawn) [Sulconazole nitrate] (20 µM)	0.862	1.05	0.995	0.423	0.872 (inactive)	1 (inactive)	0.434 (active)	0.922 (inactive)	0.96 (inactive)	0.499 (inactive)	1.01 (inactive)	0.667 (active)
CC(C)C(=O)c1c(C(C)C)nn2ccccc12 [Ibudilast] (20 µM)	0.946	0.973	1.02	0.991	1.02 (inactive)	0.996 (inactive)	1.08 (inactive)	1.26 (inactive)	0.984 (inactive)	0.987 (inactive)	0.997 (inactive)	1.09 (inactive)
CCOC(=O)C(C)(C)Oc1ccc(Cl)cc1 [Clofibrate] (20 µM)	1.24	1.23	1.03	0.977	1.07 (inactive)	1.04 (inactive)	1 (inactive)	1.18 (inactive)	1.03 (inactive)	0.919 (inactive)	0.996 (inactive)	0.97 (inactive)
NC1CCN(c2c(F)cc3c(=O)c(C(=O)O)cn(C4CC4)c3c2Cl)C1 (stereo not drawn) [Clinafloxacin] (20 µM)	0.00892	0.0142	0.102	0.356	0.118 (active)	0.0514 (active)	0.337 (active)	0.703 (inactive)	0.647 (active)	0.233 (active)	0.942 (inactive)	0.36 (active)
Cc1onc(-c2ccccc2)c1-c1ccc(S(N)(=O)=O)cc1 [Valdecoxib] (20 µM)	0.979	0.98	0.973	0.87	1.08 (inactive)	0.955 (inactive)	0.961 (inactive)	1.07 (inactive)	0.983 (inactive)	1.03 (inactive)	0.972 (inactive)	0.92 (inactive)
CC(C)C[C@H](NC(=O)[C@@H](O)[C@H](N)Cc1ccccc1)C(=O)O [Ubenimex] (20 µM)	1.02	0.971	0.969	0.332	0.887 (inactive)	1.15 (inactive)	0.148 (active)	1.04 (inactive)	0.95 (inactive)	0.936 (inactive)	0.973 (inactive)	0.168 (active)
